Measured values from ChEMBL document CHEMBL3988442, “University of Dundee, Small-Polar-MMV Screening Library” (2021).
About 13,000 (27%) of roughly 48,000 compounds showed an effect of 50% or more. This is one part of the list.

test system: Wolbachia pipientis; experiment: Anti-Wolbachia Cell-Based Screen; format: functional; set-up: scale not given: in the data most compounds retested in dose-response had high values; settings: 5 µM

Structure (SMILES) | Percent Effect [%]
CCCOc1cccc(C(=O)N2CCCC(n3cncn3)C2)c1 (centres undefined) | 99.87
COc1cccc(C2CCCN2C(=O)c2cc3c(nc2OC)CCC3)c1 (centres undefined) | -14.5
COc1cccc(OCc2cc(C(=O)N3CC(O)C3)n[nH]2)c1 | -9.479
COC(=O)c1cccc(S(=O)(=O)NC(=O)COC2CCCC2)c1 | 86.25
CNC(=O)CN1CCC(OCc2ccc(Cl)c(Cl)c2)CC1 | 83.56
Cc1nc(CN2CCCn3cnc(COCC4CC4)c3C2)cs1.O=C(O)C(F)(F)F | -1.787
Cc1nc(CN(C)C2CCN(CCCOc3ccc(F)cc3)C2)no1 (centres undefined) | 112.3
CCN1CCOCC12CCN(C(=O)C1CCCC1)CC2.O=C(O)C(F)(F)F | 72.95
CCN(Cc1nc(COC)no1)Cc1cccnc1NC | -1.287
Cc1cnc(C)c(N2C[C@H]3OC(=O)N(C4CCCC4)[C@H]3C2)n1 | 94.65
COCCCNc1cc(C(=O)N2CCOCC2)ccc1C | 15.11
O=C(NCC1OCCc2cn(CC3CCOCC3)nc21)c1ccncc1.O=C(O)C(F)(F)F (centres undefined) | -2.103
Cc1[nH]ccc1C(=O)NCC1CC(=O)N(CCc2ccccc2)C1 (centres undefined) | 5.345
CCC(CC)c1cc(CNC(=O)N2CCN(CC)CC2)on1 | 1.8
COCCN1CCC2(CC1)CC(NCc1ccc(C)s1)c1ccccc12.O=C(O)C(F)(F)F.O=C(O)C(F)(F)F (centres undefined) | 109.1
O=C(O)C(F)(F)F.O=C(c1cnoc1)N1CCC[C@]2(C[C@H](Oc3ncccc3F)CO2)C1 | -8.736
Cn1ccnc1CN1CCN(CC(=O)NCc2ccccc2F)CC1 | 129
O=C(NCC1(c2cccc(F)c2)CC1)N1CCC2(CCOC2)C1 (centres undefined) | -9.611
CSCCCN1CCn2nc(CNC(C)=O)cc2C1 | -21.5
CCN1CC[C@@]2(C(=O)N(C)C)CCN(S(=O)(=O)c3ccccc3)CC[C@@H]12.O=C(O)C(F)(F)F | 1.516
CCN1CC2(CCN(C(=O)C(C)Oc3ccc(F)cc3F)CC2)OC1=O (centres undefined) | -0.4228
O=C(NCc1ccc(F)cc1F)C(c1cccnc1)N1CCOCC1 (centres undefined) | -3.204
O=C(CC1CCCC1)N1CCN(c2ccc(-n3cncn3)nn2)CC1 | 17.68

Structure (SMILES) | Percent Effect [%]
C[C@@H]1CN(c2nc(N)nc3c2CCC3)C[C@]1(C)O | -4.313
Cc1csc(C2CCCCN2C(=O)c2cc(C3CC3)[nH]n2)n1 (centres undefined) | 105.1
Cc1nc(CN(C)C2CCCN(c3cccnn3)C2)nc2ccccc12 (centres undefined) | 87.46
CCN(C)CC(C)Cn1cnc(-c2ccccc2)c1C (centres undefined) | 25.31
COc1ccc(CN(C)C2CCN(C(=O)C(C)C)CC2)c2cccnc12 | -16.31
Cc1cc(-c2cnc(N3CCN(C)CC3)nc2-c2ccc(C)s2)on1 | -10.07
COC(=O)c1ccc(CN(C(C)C)C(C)C)o1.Cl | -10.72
CC(CO)CSc1ncnc2[nH]ncc12 (centres undefined) | 8.493
Cn1cccc1C(=O)NCc1cnc2n1CCN(C(N)=O)CC2 | -2.634
CC(C)(C)c1c[nH]c([C@@H]2COCCN2C2CCC2)n1 | -8.065
CC(c1ncc(C(C)(C)C)o1)N1CCN(Cc2ccncc2)CC1 (centres undefined) | -8.967
O=C(CCn1cnnc1)N1CCCC(c2ncc[nH]2)C1 (centres undefined) | -20.34
Cc1ncc(-c2ccnc(N3CCCCC3)n2)c(=O)[nH]1 | 2.763
CCC(CC)n1nc(C)cc1NC(=O)CC1CCOCC1 | 0.9076
O=C(c1cccn1-c1ccc2c(c1)OCCO2)N1CCCC1 | 97.35
Cc1nnc(CN(C)CCOc2cccc(Cl)c2)o1 | 6.512
O=C(Nc1ccc(-n2cncn2)nc1)N(CC1CCOC1)C1CC1 (centres undefined) | 3.822
Cc1ccoc1C(=O)N1CCO[C@H]2[C@H](OCC3CCOCC3)CC[C@@H]21 | -7.099
COC(=O)c1ccc(NC(=O)CNCc2ccco2)cc1 | -10.44
CCS(=O)(=O)N1CCN(C(=O)NC(C)C)CC2(CC(=O)N(C)C2)C1 (centres undefined) | -2.042
CN1CCN(C2CCN(Cc3noc(C(C)(C)C)n3)CC2)C1=O | 10.06
CNc1cccc(CC2COCCN(C(=O)c3cncs3)C2)n1 (centres undefined) | 126.5
Cc1ccc(CNC2(Cc3cc(CC(C)C)on3)COC2)o1 | 0.7021

Structure (SMILES) | Percent Effect [%]
COc1ccc(F)cc1C(=O)N1CC(c2ccncc2)C1 | 9.533
CN1CCOCC12CCN(C(=O)C1CCC1)CC2.O=C(O)C(F)(F)F | 137.1
O=C(c1ncn2c1CNS(=O)(=O)c1ccccc1-2)N1CCOCC1 | -11.97
CC(Cn1cccn1)NCC(=O)NC1(C#N)CCCCC1 (centres undefined) | 4.138
CC(C)NC(=O)N1CCN(S(=O)(=O)C2CC2)CC2(CC(=O)N(C)C2)C1 (centres undefined) | -16.72
CC(NC(=O)CCc1cccc(OC2CCCC2)c1)c1nncn1C (centres undefined) | -2.207
CC(C)NC(=O)CC(C)NCc1ccc(F)cc1Cl (centres undefined) | 10.92
COC(=O)c1ccoc1CN(C)CC(=O)NC1CC1 | 113.9
Cc1cc(N2CCC(N(C)Cc3cccnc3)C2=O)n(C)n1 (centres undefined) | 5.804
Cc1cccc(C2(C(=O)NCCCn3cccn3)CC2)c1 | -18.04
COc1ccc(OC)c(NC(=O)c2c(C)cn(C)c2CC(=O)O)c1 | 111
CC(C)Cc1cc(NC(=O)c2ccccn2)n(C)n1 | 95.28
Cc1cc(CN2CCC(O)(Cn3ccc4ncccc43)CC2)c(C)s1 | 75.84
Cc1cnn(CC2CCCCN2C(=O)Cc2c(C)noc2C)c1 (centres undefined) | 117.3
Cc1noc(CN2CCCC(Cn3nc(C)nc3C)C2)n1 (centres undefined) | 104.9
CC(C)N1CC(C(=O)N2CCC(Oc3ccccc3Cl)CC2)CC1=O (centres undefined) | -11.86
Cc1oc(C)c(C(=O)NCc2ccccc2S(=O)(=O)N(C)C)c1C | -1.431
O=C(c1ccc(Br)o1)N1CCN(Cc2ccc(OC(F)(F)F)cc2)CC1 | -3.633
Cc1cnn(CCC(=O)NCc2ccc(N(C)C)c(C)c2)c1 | 4.786
O=C(O)c1nnn(Cc2ccc(F)cc2)c1-c1cccnc1 | 3.102
CCn1nc(C)c(CCNC(=O)C2CCCN(CC(N)=O)C2)c1C (centres undefined) | -1.587
CS(=O)(=O)CCCC(=O)N1CCN(CC2CC2)c2ccccc21 | -17.42
CN(CC(=O)Nc1ccccc1C(=O)NC1CC1)Cc1ccccc1Cl | 6.232
